An excerpt weighted towards active compounds, which were near 3.3% of everything screened.
MBD2 inh = blocks human MBD2 binding to methylated DNA. 370,000 compounds, 0.31% hits. Q9UBB5. inhibition, % at 4.4 µM. AID 686964. TR-FRET, MBD2 binding to methylated oligonucleotide; in the data active means inhibition above about 13%
PRMT1 inh = inhibitors of human PRMT1; recombinant PRMT1, activity-based probe fluorescence polarization; 370,000 compounds, 1.3% hits; AID 652257; inhibition, % at 2.79 µM;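 active means inhibition above about 21% made by adding two undisclosed values, limit read from the data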
UHRF1 MBD2 ctr = UHRF1 methyl-DNA binding inhibition; Q96T88; UHRF1 binding to methylated oligo, TR-FRET; inhibition, % at 4.4 µM; 370,000 compounds, 0.75% hits; in the data active means inhibition above about 21%;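 further: UHRF1 SRA domain binding a hemimethylated CpG hairpin DNA probe; 0% = median of test compound wells and 100% = reference inhibitor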
Target sequence (Q96T88 whole entry, looked up, the tested form may be a part): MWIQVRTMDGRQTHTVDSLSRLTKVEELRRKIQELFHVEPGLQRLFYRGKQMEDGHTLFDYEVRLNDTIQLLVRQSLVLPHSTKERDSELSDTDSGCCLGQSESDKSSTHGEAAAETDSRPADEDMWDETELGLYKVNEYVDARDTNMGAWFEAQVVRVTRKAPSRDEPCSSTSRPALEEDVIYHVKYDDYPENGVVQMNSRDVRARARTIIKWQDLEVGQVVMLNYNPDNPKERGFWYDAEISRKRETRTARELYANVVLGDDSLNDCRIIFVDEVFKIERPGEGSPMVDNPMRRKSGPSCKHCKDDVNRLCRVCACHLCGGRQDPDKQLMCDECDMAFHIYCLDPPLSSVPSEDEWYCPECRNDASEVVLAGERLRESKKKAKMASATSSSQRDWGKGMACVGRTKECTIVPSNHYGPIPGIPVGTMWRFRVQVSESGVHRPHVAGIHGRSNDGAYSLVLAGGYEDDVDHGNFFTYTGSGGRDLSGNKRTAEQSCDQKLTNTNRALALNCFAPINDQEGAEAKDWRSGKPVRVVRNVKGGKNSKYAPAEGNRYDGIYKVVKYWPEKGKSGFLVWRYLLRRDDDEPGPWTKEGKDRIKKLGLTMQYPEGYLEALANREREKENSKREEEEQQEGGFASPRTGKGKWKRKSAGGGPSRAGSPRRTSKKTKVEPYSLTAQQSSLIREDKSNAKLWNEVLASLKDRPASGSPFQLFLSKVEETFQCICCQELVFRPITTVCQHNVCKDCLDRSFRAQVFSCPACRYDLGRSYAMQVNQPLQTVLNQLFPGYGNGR
PfM18AAP inh-1 = blocks P. falciparum M18 aspartyl aminopeptidase | recombinant PfM18AAP, H-Glu-NHMec fluorogenic cleavage | inhibition, % at 7.35 µM | 290,000 compounds, 1.2% hits | AID 1822;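 active means inhibition above the campaign mean inhibition over all tested compounds plus 3 SD, cut at about 28% in these data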;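 further: 0% = plate median of test compound wells and 100% = 2 mM ZnCl2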
PfG6PD inh = PfG6PD (Plasmodium falciparum) enzyme inhibition. PfGluPho enzyme, NADPH resazurin-diaphorase fluorescence. inhibition, % at 20 µM. AID 504690. 350,000 compounds, 0.78% hits;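 active means inhibition reaching at least a set limit at 20 µM in the primary screen, cut at about 59% in these data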;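 further: 0% = DMSO wells with substrate and 100% = DMSO wells lacking glucose-6-phosphate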
PfM18AAP inh-2 = confirmation of Plasmodium falciparum M18 aspartyl aminopeptidase inhibitors; shares compounds with PfM18AAP inh-1; recombinant PfM18AAP, H-Glu-NHMec fluorogenic cleavage; inhibition, % at 7.35 µM; 2,400 compounds, 28% hits;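 active means mean inhibition over replicate wells above the hit cutoff set for the earlier primary screen, cut at about 29% in these data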;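 further: 0% = median of test compound wells and 100% = 2 mM ZnCl2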
CTSL1 confirm = Cathepsin L (human) inhibition, confirmation; inhibition, % at 5.96 µM; purified cathepsin L1, Z-Leu-Arg-MCA fluorescence; shares compounds with PfM18AAP inh-1; AID 2178; 2,400 tested, under 10 active;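 active means average inhibition across replicates above the hit cutoff set in the earlier primary screen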;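 further: 0% = median of test compound wells and 100% = Z-Phe-Ala-diazomethylketone 1 µM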
* marks the source's active call; other numbers are inactive results; x = no result given.

SMILES	MBD2 inh	PRMT1 inh	UHRF1 MBD2 ctr	PfM18AAP inh-1	PfG6PD inh	PfM18AAP inh-2	CTSL1 confirm
O=C(CSc1nnc(-c2cnccn2)n1-c1ccccc1)c1ccc(F)cc1	-1	3	0	x	x	x	x
O=C(NNS(=O)(=O)c1ccc(F)cc1)c1ccc2c(c1)OCO2	-4	0	-3	50*	-17	11	2
O=C(C(=O)N1CCN(C(=O)C2CCCC2)CC1)c1cccc(C(F)(F)F)c1	-3	-8	2	x	x	x	x
CC(=O)Nc1nonc1NC(=O)CSc1ncn[nH]1	-3	-2	0	48*	1	40*	0
C[C@H]1[C@@H](OC(=O)NC2CCC2)CC[C@@]23CCCN2C(=O)CCC[C@@H]13	1	-4	-1	x	x	x	x
Cc1ccc(C)c(S(=O)(=O)N2CCCC2CNC(=O)C(=O)NC2CCCC2)c1 (stereo not drawn)	3	0	2	x	4	x	x
O=C(NC1CCCCCC1)C(=S)N1CCCC1	-1	3	1	-1	-6	x	x
Cc1onc(C(=O)NN)c1C(=O)Nc1ncc(C(F)(F)F)cc1Cl	-2	0	-1	55*	6	-36	-5
CC(=O)Oc1ccc(C(=O)O)cc1OC(C)=O	-9	-2	-5	70*	-11	50*	-5
Cn1c(Cc2cccs2)nnc1SCC(=O)Nc1ccc2c(c1)OCO2	0	5	2	x	x	x	x
C[C@@H]1CN([C@H](C)CO)C(=O)CCCn2nncc2CO[C@H]1CN(C)C(=O)Nc1ccc2c(c1)OCCO2	-3	-9	4	x	x	x	x
CC(=O)Nc1ccccc1NC(=O)C/C(C)=N/NC(=O)c1ccncc1	-4	-2	-3	14	-11	x	x
CC1(C)CC(=O)C=C(C2CC2)C1=O	-2	-3	-3	x	x	x	x
COc1cc(C(=S)N2CCN(c3ccccc3Cl)CC2)cc(O)c1O	2	11	8	54*	26	45*	-1
CCCCCN1CCCCC(NC(=O)c2cccc(F)c2)C1=O (stereo not drawn)	5	-1	10	x	x	x	x
O=S(=O)(NNc1ccc(Cl)nn1)c1ccc(F)cc1	-4	6	0	69*	38	64*	1
NC(=O)c1c(N)[nH]c(C(=O)c2ccccc2)c1-c1ccccn1	-1	3	-1	x	x	x	x
CC(=O)c1c(C)[nH]c(C(=O)NCCc2ccc(Cl)cc2)c1C	1	4	2	61*	9	-47	-1
N#Cc1c(C(F)(F)F)cc(-c2ccco2)nc1SCc1ccncc1	-2	0	1	44*	-1	-43	7
COC(=O)[C@]12C[C@H](CC(=O)NCc3ccc(C)o3)C(=O)N(Cc3ccc(Cl)cc3Cl)C1=C[C@H](C1CCCC1)O[C@@H]2C	-2	6	1	x	x	x	x
O=c1oc2ccccc2cc1-c1nnc(NCc2ccco2)s1	-2	9	-6	38*	29	-38	4
O=C1C=CC(=O)N1c1ccccn1	7	5	6	x	-14	x	x
Cc1ccc(NC(=O)C2=C(O)c3sccc3N(C)S2(=O)=O)cc1	3	4	13	-7	-18	x	x
Cc1ccccc1C(=O)N(C)[C@H]1C[C@H]2c3[nH]c4c(-c5ccccc5)cccc4c3CCN2C[C@H]1[C@H](C)O	-5	-2	-1	x	x	x	x
COC(=O)C1=C(C)N(C)C(=NCc2ccc(OC)cc2)NC1c1ccc(Cl)cc1 (stereo not drawn)	-3	-1	0	x	x	x	x
SMILES	MBD2 inh	PRMT1 inh	UHRF1 MBD2 ctr	PfM18AAP inh-1	PfG6PD inh	PfM18AAP inh-2	CTSL1 confirm
c1ccc(-c2cccc3[nH]cc(-c4ccccc4)c23)cc1	-4	-2	-3	x	x	x	x
Cc1ccc(S(=O)(=O)Nc2ccc(Nc3ccccc3)cc2)cc1	1	6	2	-111	-4	x	x
NC(=O)c1c(NC(=S)Nc2ccc(F)cc2)sc2c1CCCC2	1	3	-4	35*	17	3	5
CCOC(=O)C1=C(C)NC(C)=C(C(=O)OCC)C1c1cn(-c2ccccc2)nc1-c1ccco1	-2	-2	-1	2	-13	x	x
Nc1nncn1C(=O)c1cccs1	-1	0	-2	40*	0	49*	-5
O=C(Nc1ccc2c(c1)OCO2)NC1(C(F)(F)F)Oc2ccccc2O1	-4	22*	-3	57*	47	18	0
CCOC(=O)N1CCN(c2ccc(O)cc2)CC1	0	8	1	39*	42	-10	4
CC(=O)Oc1ccc(C(=O)OCC(=O)c2c(N)n(C)c(=O)n(C)c2=O)cc1OC(C)=O	-1	0	2	43*	-27	1	-5
O=C(O)c1cn[nH]c1-n1cnnn1	2	-1	0	65*	-9	65*	-6
C[C@@H]1COc2cc(N3CCC[C@H]3CO)ccc2S(=O)(=O)N1	-3	-3	-1	x	x	x	x
Cc1nn(-c2ccccc2)c2nc(N)c(C#N)c(-c3ccc(O)c(O)c3)c12	-1	4	1	70*	-14	48*	0
O=S(=O)(c1ccc(C(F)(F)F)cc1)N1CCCc2nc(-c3ccc(F)cc3)ccc21	-5	-1	-1	x	x	x	x
CCc1ccc(OC2=NS(=O)(=O)c3ccccc32)cc1	1	1	-2	1	-16	x	x
O=C1N=C(N2CCCCC2)SC1=C1CCCCC1	-5	8	3	-15	5	x	x
COC(=O)[C@]12C[C@H](CC(=O)N3CCC(c4ccccc4)CC3)C(=O)N(Cc3ccccc3)C1=C[C@H](C(C)C)O[C@@H]2C1CC1	2	-2	-1	x	x	x	x
Cc1cc(C)cc(NC(=O)NNC(=O)c2cc3occc3[nH]2)c1	0	5	-4	56*	5	22	-4
C/C(=N\Nc1ccc2nncn2n1)c1ccccn1	1	0	-1	40*	-10	-20	0
S=C(NCCN1CCOCC1)N/N=C/c1cccs1	0	-3	-3	1	1	x	x
COC(=O)c1cc(C(=O)Nn2cnnc2)cc([N+](=O)[O-])c1	-4	-6	1	63*	-4	73*	1
COc1ccc2c(c1)CNC2CS(=O)(=O)NCc1ccccc1 (stereo not drawn)	-8	-4	-3	x	x	x	x
O=C(Cc1ccc2c(c1)OCCO2)c1c(O)cc(O)cc1O	2	1	0	39*	-30	28	1
NS(=O)(=O)c1ccc(CNC(=S)Nc2ccc(F)c(Cl)c2)cc1	4	3	3	-4	34	x	x
CC1CCc2c(sc(NC(=O)CCC(=O)O)c2C(=O)NC2CC2)C1 (stereo not drawn)	4	9	1	41*	59	-1	-5

High-throughput results deposited in PubChem by several laboratories.
